Laboratory results as given in publication PMC5540273 (PLoS ONE, 2017).

Key:
Details in all cases: concentration: 1 μM, replicates: in singlicate; n = 1
RIPK4 = system: RIPK4
RIPK5 = system: RIPK5
ROCK2 = system: ROCK2
ROS1 = system: ROS1
[1] = system: RPS6KA4(Kin.Dom.1-N-terminal)
[2] = system: RPS6KA4(Kin.Dom.2-C-terminal)
[3] = system: RPS6KA5(Kin.Dom.1-N-terminal)
[4] = system: RPS6KA5(Kin.Dom.2-C-terminal)
[5] = system: T1, RSK1(Kin.Dom.1-N-terminal)
T1 construct: gene RPS6KA1

ROCK1 = system: ROCK1
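Also: KINOMEscan kinase panel screen.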

Row | Compound | %Inh (RIPK4) | %Inh (RIPK5) | %Inh (ROCK2) | %Inh (ROS1) | %Inh [1] | %Inh [2] | %Inh [3] | %Inh [4] | %Inh [5] | %Inh (ROCK1)
1 | CNc1cc(-c2ccc3c(N)n[nH]c3c2)nc(N)n1 [GSK2224810] | 64% | 0% | 29% | 17% | 0% | 15% | 0% | 35% | 2% | –
2 | NS(=O)(=O)c1cccc(N/C=C2\C(=O)Nc3ccc(S(=O)(=O)Cc4c(Cl)cccc4Cl)cc32)c1 [GSK398099] | 14% | 0% | 2% | 0% | 2% | 0% | 0% | 0% | 11% | 0%
3 | COc1nccc(-c2c(-c3ccc(F)cc3)ncn2CCCN2CCOCC2)n1 [SB-282852] | 47% | 6% | 20% | 0% | 17% | 0% | 0% | 0% | 0% | 32%
4 | c1ccc(-c2ccnc3[nH]ccc23)cc1 [SB-693578] | 28% | 7% | 88% | 0% | 0% | 8% | 5% | 26% | 28% | 90%
5 | CC[C@@H]1CO[C@H](C(=O)Nc2ccccc2)CN1c1cc(-c2ccc3c(N)n[nH]c3c2)nc(NC)n1 [GSK2376236] | 0% | 8% | 52% | 24% | 10% | 0% | 28% | 23% | 7% | –
